# According to the supplement of paper PMC8728848:
# About 410 targets per protein were measured; listed, in parts, are those with the strongest signals and a random draw of the rest.
# B1: DCIR1 (Mus musculus), Q9QZ15 (protein)
# chain: MASEITYAEVKFKNESNSLHTYSESPAAPREKPIRDLRKPGSPSLLLTSLMLLLLLLAITFLVAFIIYFQKYSQLLEEKKAAKNIMHNELNCTKSVSPMEDKVWSCCPKDWRLFGSHCYLVPTVSSSASWNKSEENCSRMGAHLVVIQSQEEQDFITGILDTHAAYFIGLWDTGHRQWQWVDQTPYEESITFWHNGEPSSGNEKCATIIYRWKTGWGWNDISCSLKQKSVCQMKKINL
# Assays:
# Assay in all cases: glycan array binding signal (z-score within array); higher = stronger binding
# Details in all cases: glycan notation: IUPAC condensed, linker removed
# GalNAc(a1-3)GalNAc = target: GalNAc(a1-3)GalNAc
# Summary of the method: (§1)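 Arrays were curated from the Consortium for Functional Glycomics database, 3228 in total, and kept only where the protein sequence was available. Binding is expressed as a within-array Z-score. This score was averaged across arrays of the same protein sequence at different concentrations or buffers and across linkers, and negative values can be read as non-binding.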
# [1] = target: GalNAc(a1-3)GalNAc(b1-3)Gal(a1-4)Gal(b1-4)GlcNAc
# Summary of the method: as §1
# [2] = target: GlcNAc(b1-2)[GlcNAc(b1-4)]Man(a1-3)[GlcNAc(b1-4)][GlcNAc(b1-2)Man(a1-6)]Man(b1-4)GlcNAc(b1-4)GlcNAc
# Summary of the method: as §1
# [3] = target: GlcNAc(b1-3)Gal(b1-4)GlcNAc(b1-6)[GlcNAc(b1-3)Gal(b1-3)]GalNAc
# Summary of the method: as §1
# [4] = target: Kdn(a2-3)Gal(b1-4)[Fuc(a1-3)]GlcNAc
# Summary of the method: as §1
# [5] = target: Man(a1-2)Man(a1-2)Man(a1-3)Man
# Summary of the method: as §1
# [6] = target: Man(a1-2)Man(a1-2)Man(a1-6)[Man(a1-3)]Man
# Summary of the method: as §1
# [7] = target: Man(a1-3)[Man(a1-6)]Man(a1-6)[Man(a1-3)]Man
# Summary of the method: as §1
# [8] = target: Neu5Ac(a2-3)Gal(b1-3)GlcNAc(b1-6)GalNAc
# Summary of the method: as §1
# [9] = target: Neu5Ac(a2-3)Gal(b1-4)GlcNAc(b1-2)[Neu5Ac(a2-3)Gal(b1-4)GlcNAc(b1-4)]Man(a1-3)[GlcNAc(b1-4)][Neu5Ac(a2-3)Gal(b1-4)GlcNAc(b1-2)[Neu5Ac(a2-3)Gal(b1-4)GlcNAc(b1-6)]Man(a1-6)]Man(b1-4)GlcNAc(b1-4)GlcNAc
# Summary of the method: as §1
# [10] = target: Neu5Ac(a2-3)Gal(b1-4)GlcNAc(b1-2)[Neu5Ac(a2-3)Gal(b1-4)GlcNAc(b1-6)]Man(a1-6)[Neu5Ac(a2-3)Gal(b1-4)GlcNAc(b1-2)Man(a1-3)]Man(b1-4)GlcNAc(b1-4)GlcNAc
# Summary of the method: as §1
# [11] = target: Neu5Ac(a2-3)Gal(b1-4)GlcNAc(b1-3)Gal(b1-4)GlcNAc(b1-3)Gal(b1-4)GlcNAc
# Summary of the method: as §1
# [12] = target: Neu5Ac(a2-3)Gal(b1-4)GlcNAc(b1-3)Gal(b1-4)GlcNAc(b1-3)[Neu5Ac(a2-3)Gal(b1-4)GlcNAc(b1-3)Gal(b1-4)GlcNAc(b1-6)]GalNAc
# Summary of the method: as §1
# [13] = target: Neu5Ac(a2-3)Gal(b1-4)GlcNAc6S
# Summary of the method: as §1
# [14] = target: Neu5Ac(a2-3)Gal(b1-4)[Fuc(a1-3)]GlcNAc6S
# Summary of the method: as §1
# [15] = target: Neu5Ac(a2-6)Gal(b1-4)GlcNAc(b1-2)Man(a1-3)[Neu5Ac(a2-6)Gal(b1-4)GlcNAc(b1-2)Man(a1-6)]Man(b1-4)GlcNAc(b1-4)GlcNAc
# Summary of the method: as §1
# [16] = target: Neu5Ac(a2-6)Gal(b1-4)GlcNAc(b1-2)Man(a1-6)[Gal(b1-4)GlcNAc(b1-2)Man(a1-3)]Man(b1-4)GlcNAc(b1-4)GlcNAc
# Summary of the method: as §1
# [17] = target: Neu5Ac(a2-6)Gal(b1-4)GlcNAc(b1-2)Man(a1-6)[GlcNAc(b1-2)Man(a1-3)]Man(b1-4)GlcNAc(b1-4)GlcNAc
# Summary of the method: as §1
# [18] = target: Neu5Ac(a2-6)Gal(b1-4)GlcNAc(b1-2)[Neu5Ac(a2-6)Gal(b1-4)GlcNAc(b1-4)]Man(a1-3)[GlcNAc(b1-4)][Neu5Ac(a2-6)Gal(b1-4)GlcNAc(b1-2)[Neu5Ac(a2-6)Gal(b1-4)GlcNAc(b1-6)]Man(a1-6)]Man(b1-4)GlcNAc(b1-4)GlcNAc
# Summary of the method: as §1
# Neu5Ac(a2-6)GalNAc = target: Neu5Ac(a2-6)GalNAc
# Summary of the method: as §1
# [19] = target: Neu5Ac(a2-6)GalNAc(b1-4)GlcNAc
# Summary of the method: as §1
# [20] = target: Neu5Ac(a2-6)GalNAc(b1-4)GlcNAc6S
# Summary of the method: as §1
# [21] = target: Neu5Ac(a2-8)Neu5Ac(a2-3)Gal(b1-4)GlcNAc
# Summary of the method: as §1
# [22] = target: Neu5Ac(a2-8)Neu5Ac(a2-8)Neu5Ac(a2-3)[Gal(b1-3)GalNAc(b1-4)]Gal(b1-4)Glc
# Summary of the method: as §1
# [23] = target: Neu5Gc(a2-3)Gal(b1-4)GlcNAc
# Summary of the method: as §1
# [24] = target: Neu5Gc(a2-8)Neu5Ac(a2-3)Gal(b1-4)GlcNAc
# Summary of the method: as §1
# [25] = target: Neu5Gc(a2-8)Neu5Gc(a2-6)Gal(b1-4)GlcNAc
# Summary of the method: as §1
binder,measurement,setting,value
B1,glycan array binding signal (z-score),GalNAc(a1-3)GalNAc,-0.78
same,glycan array binding signal (z-score),[1],2.31
same,glycan array binding signal (z-score),[2],-0.101
same,glycan array binding signal (z-score),[3],-0.947
same,glycan array binding signal (z-score),[4],2.92
same,glycan array binding signal (z-score),[5],-0.962
same,glycan array binding signal (z-score),[6],4.44
same,glycan array binding signal (z-score),[7],0.267
same,glycan array binding signal (z-score),[8],0.265
same,glycan array binding signal (z-score),[9],-0.887
same,glycan array binding signal (z-score),[10],0.375
same,glycan array binding signal (z-score),[11],-0.844
same,glycan array binding signal (z-score),[12],1.36
same,glycan array binding signal (z-score),[13],0.145
same,glycan array binding signal (z-score),[14],-0.532
same,glycan array binding signal (z-score),[15],-0.079
same,glycan array binding signal (z-score),[16],-0.16
same,glycan array binding signal (z-score),[17],2.04
same,glycan array binding signal (z-score),[18],-0.823
same,glycan array binding signal (z-score),Neu5Ac(a2-6)GalNAc,2.86
same,glycan array binding signal (z-score),[19],-0.517
same,glycan array binding signal (z-score),[20],-0.058
same,glycan array binding signal (z-score),[21],-1.1
same,glycan array binding signal (z-score),[22],2.88
same,glycan array binding signal (z-score),[23],-0.678
same,glycan array binding signal (z-score),[24],-1.04
same,glycan array binding signal (z-score),[25],-0.802
